From ChEMBL document CHEMBL3988442, “University of Dundee, Small-Polar-MMV Screening Library” (2021) come the findings set out here.

For some of these results: Entries with a potency or affinity are not part of this list.

Holding throughout (design): scale not given: direction of the effect not stated beside the values
In test [1] the target is Protein translocase subunit SecA (Escherichia coli (strain K12)) (UniProt P10408). The test is described as follows: Assay to Identify E. coli SecA ATPase Inhibitors. Type of test: functional. Particulars: 30 µM.
In test [2] the target is T1, Ubiquitin-activating enzyme e1, putative (Leishmania donovani (strain BPK282A1)) (UniProt E9BSI1).
T1 sequence (whole entry): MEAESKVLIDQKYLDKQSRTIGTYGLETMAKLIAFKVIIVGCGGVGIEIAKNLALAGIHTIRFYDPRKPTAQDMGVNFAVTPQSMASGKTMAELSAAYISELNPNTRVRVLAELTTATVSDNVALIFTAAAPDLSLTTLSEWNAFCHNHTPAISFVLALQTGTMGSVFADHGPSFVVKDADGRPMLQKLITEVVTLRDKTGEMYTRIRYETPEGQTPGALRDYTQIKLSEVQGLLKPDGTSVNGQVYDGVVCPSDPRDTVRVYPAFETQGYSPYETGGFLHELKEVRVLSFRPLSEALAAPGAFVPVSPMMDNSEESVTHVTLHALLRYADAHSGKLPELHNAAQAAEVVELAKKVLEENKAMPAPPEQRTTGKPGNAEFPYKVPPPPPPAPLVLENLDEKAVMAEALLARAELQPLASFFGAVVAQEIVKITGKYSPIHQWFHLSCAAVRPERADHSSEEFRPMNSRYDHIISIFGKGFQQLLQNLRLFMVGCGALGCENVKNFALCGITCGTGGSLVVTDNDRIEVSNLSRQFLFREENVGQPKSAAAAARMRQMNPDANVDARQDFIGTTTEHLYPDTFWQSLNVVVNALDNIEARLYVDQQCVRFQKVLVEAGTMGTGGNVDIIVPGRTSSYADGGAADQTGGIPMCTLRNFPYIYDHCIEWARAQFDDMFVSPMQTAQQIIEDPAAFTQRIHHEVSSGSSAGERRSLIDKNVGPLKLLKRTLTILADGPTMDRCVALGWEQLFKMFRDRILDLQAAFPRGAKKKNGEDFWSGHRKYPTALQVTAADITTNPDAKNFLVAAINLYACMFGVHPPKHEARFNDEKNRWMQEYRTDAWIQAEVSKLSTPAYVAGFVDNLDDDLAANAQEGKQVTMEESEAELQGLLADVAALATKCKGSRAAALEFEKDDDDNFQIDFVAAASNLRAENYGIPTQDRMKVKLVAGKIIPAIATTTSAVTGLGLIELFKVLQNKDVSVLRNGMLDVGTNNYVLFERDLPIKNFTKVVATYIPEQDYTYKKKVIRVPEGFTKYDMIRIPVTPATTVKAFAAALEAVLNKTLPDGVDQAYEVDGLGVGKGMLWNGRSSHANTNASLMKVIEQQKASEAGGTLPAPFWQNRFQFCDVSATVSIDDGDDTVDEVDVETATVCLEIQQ
As to the kind of experiment: Leishmania donovani Ubiquitin Activating Enzyme (LdE1). Type of test: functional. Particulars: 30 µM.

The target of test [3] is T2, Aspartate--tRNA(Asp/Asn) ligase (Mycobacterium tuberculosis (strain ATCC 25618 / H37Rv)) (UniProt P9WFW3). Further: in the data most compounds retested in dose-response had high values.
T2 sequence (whole entry): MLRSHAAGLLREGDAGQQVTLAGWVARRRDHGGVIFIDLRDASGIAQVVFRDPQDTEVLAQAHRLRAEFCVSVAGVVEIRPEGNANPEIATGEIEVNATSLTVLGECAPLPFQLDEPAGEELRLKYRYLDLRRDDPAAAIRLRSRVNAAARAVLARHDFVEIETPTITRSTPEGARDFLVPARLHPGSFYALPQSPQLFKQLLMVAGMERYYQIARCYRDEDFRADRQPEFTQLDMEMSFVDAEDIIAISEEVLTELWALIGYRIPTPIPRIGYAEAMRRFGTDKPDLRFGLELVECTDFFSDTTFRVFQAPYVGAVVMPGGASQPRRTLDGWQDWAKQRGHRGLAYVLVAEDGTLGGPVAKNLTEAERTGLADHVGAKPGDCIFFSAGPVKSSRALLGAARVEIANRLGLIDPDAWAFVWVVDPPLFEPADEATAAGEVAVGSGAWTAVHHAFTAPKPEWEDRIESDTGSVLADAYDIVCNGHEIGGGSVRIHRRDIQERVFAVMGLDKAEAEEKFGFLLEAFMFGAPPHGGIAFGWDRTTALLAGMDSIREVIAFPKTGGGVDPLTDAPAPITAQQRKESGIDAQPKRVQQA
The test is described as follows: Assay for Asp RNA synthetase-1 from Mycobacterium tuberculosis. Type of test: functional. Particulars: 30 µM.

The target in test [4] is AMP-activated protein kinase, AMPK (Homo sapiens) (UniProt P54646+O43741+P54619+Q9UGJ0+Q9Y478+Q13131+Q9UGI9). As to the kind of experiment: AMP-dependent Kinase enzyme assay. An in vitro enzyme assay that detects ADP turnover that is directly proportional to AMPK activity. This uses naive AMPK that is activated during the assay with MK-8722. Type of test: functional. Particulars: 30 µM.

Test [5] addresses Sialic acid-binding Ig-like lectin 9 (Homo sapiens) (UniProt Q9Y336). The test is described as follows: Hs-Siglec9 ALPHAscreen SOP 20170721. Particulars: 10 µM. (In general: In Alpha technology, singlet oxygen from a donor bead excites a nearby acceptor bead.)
For the next test, the system named is Trypanosoma cruzi. As to the kind of experiment: Trypanosoma cruzi phosphomannomutase and mannose-1-phosphate guanylyltransferase assay. It is filed as functional. Particulars: 10 µM.
The target of test [6] is T3, Arginase-2, mitochondrial (Homo sapiens) (UniProt P78540).
T3 sequence (whole entry): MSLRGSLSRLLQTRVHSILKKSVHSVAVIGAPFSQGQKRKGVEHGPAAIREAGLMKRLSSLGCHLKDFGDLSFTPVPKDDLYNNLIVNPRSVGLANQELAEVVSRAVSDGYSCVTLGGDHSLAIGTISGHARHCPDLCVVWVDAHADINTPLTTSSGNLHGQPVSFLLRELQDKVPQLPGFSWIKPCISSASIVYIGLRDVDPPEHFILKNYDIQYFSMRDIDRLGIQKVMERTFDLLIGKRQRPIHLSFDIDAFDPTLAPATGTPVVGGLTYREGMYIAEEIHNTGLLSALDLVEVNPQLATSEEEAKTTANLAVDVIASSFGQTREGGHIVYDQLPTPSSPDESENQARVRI
As to the kind of experiment: in vitro enzyme assay to detect the production of urea directly proportional to the activity of Arginase II. Further: in the data most compounds retested in dose-response had high values. It is filed as functional. Particulars: 33.3 µM.

For test [7], the target named is T4, Proteasome subunit beta (Trypanosoma cruzi) (UniProt O96673).
T4 sequence (whole entry): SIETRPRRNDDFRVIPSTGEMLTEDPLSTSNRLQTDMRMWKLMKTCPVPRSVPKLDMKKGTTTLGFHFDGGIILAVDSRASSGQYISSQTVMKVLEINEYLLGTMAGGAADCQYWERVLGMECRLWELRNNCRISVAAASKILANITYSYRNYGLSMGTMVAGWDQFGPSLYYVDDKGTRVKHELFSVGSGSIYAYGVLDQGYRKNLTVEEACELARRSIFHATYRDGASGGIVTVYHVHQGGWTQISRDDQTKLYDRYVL
As to the kind of experiment: Trypanosoma cruzi proteasome chymotrypsin-like activity (TcProtChymo) assay. Further: in the data most compounds retested in dose-response had high values. It is filed as functional. Particulars: 9.37 µM.

The next test is filed under the species Homo sapiens. As to the kind of experiment: To identify inhibition of the IFN signalling (Jak-Stat) pathway via expression of an eGFP reporter gene under the control of an IFN-stimulated response element (ISRE) containing MxA promoter. Particulars: 30 µM. Type of test: functional.
Test [8] deals with Shiga toxin 2 (Escherichia coli O157:H7) (UniProt P09385+P09386). The test is described as follows: E. coli 0.157:H7 Shiga Toxin SOP - stx2 screening assay. It is filed as functional. Particulars: 30 µM.
Test [9] has as its target T5, Tyrosyl-tRNA synthetase, putative (Trypanosoma cruzi (strain CL Brener)) (UniProt Q4DSP6).
T5 sequence (whole entry): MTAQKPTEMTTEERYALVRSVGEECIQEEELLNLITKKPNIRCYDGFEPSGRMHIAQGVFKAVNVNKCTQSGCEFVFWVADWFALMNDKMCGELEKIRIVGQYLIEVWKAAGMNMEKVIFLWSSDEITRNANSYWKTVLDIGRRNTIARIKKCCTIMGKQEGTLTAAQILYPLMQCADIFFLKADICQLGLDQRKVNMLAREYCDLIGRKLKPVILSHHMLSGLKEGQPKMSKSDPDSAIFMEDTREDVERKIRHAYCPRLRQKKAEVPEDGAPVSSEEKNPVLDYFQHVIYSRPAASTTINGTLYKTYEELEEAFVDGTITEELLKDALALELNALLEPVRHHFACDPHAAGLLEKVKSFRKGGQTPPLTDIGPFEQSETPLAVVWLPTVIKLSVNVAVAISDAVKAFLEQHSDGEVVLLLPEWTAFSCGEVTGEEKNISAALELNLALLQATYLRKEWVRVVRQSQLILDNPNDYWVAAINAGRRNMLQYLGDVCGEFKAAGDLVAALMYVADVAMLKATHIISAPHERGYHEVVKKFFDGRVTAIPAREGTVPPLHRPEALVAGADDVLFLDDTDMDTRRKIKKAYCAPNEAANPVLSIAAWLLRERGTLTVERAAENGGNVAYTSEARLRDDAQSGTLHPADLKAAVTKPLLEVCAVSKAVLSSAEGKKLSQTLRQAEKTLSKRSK
The test is described as follows: Trypanosoma cruzi tyrosyl tRNA synthetase (TcYRS) _High Tyrosine SOP. Further: in the data most compounds retested in dose-response had high values. It is filed as functional. Particulars: 30 µM.

In test [10] the target is T5, Tyrosyl-tRNA synthetase, putative (Trypanosoma cruzi (strain CL Brener)). The test is described as follows: Trypanosoma cruzi tyrosyl tRNA synthetase (TcYRS) SOP. Type of test: functional. Particulars: 30 µM.
Test [11] deals with Chromo domain-containing protein 1 (Saccharomyces cerevisiae (strain ATCC 204508 / S288c) (Baker's yeast)) (UniProt P32657). As to the kind of experiment: ScCHD-1 Enzyme Inhibition Assay. Further: in the data most compounds retested in dose-response had high values. Particulars: 30 µM. It is filed as functional.
Sequence of Chromo domain-containing protein 1 (Saccharomyces cerevisiae (strain ATCC 204508 / S288c) (Baker's yeast)) (P32657 whole entry, the tested form may be a part): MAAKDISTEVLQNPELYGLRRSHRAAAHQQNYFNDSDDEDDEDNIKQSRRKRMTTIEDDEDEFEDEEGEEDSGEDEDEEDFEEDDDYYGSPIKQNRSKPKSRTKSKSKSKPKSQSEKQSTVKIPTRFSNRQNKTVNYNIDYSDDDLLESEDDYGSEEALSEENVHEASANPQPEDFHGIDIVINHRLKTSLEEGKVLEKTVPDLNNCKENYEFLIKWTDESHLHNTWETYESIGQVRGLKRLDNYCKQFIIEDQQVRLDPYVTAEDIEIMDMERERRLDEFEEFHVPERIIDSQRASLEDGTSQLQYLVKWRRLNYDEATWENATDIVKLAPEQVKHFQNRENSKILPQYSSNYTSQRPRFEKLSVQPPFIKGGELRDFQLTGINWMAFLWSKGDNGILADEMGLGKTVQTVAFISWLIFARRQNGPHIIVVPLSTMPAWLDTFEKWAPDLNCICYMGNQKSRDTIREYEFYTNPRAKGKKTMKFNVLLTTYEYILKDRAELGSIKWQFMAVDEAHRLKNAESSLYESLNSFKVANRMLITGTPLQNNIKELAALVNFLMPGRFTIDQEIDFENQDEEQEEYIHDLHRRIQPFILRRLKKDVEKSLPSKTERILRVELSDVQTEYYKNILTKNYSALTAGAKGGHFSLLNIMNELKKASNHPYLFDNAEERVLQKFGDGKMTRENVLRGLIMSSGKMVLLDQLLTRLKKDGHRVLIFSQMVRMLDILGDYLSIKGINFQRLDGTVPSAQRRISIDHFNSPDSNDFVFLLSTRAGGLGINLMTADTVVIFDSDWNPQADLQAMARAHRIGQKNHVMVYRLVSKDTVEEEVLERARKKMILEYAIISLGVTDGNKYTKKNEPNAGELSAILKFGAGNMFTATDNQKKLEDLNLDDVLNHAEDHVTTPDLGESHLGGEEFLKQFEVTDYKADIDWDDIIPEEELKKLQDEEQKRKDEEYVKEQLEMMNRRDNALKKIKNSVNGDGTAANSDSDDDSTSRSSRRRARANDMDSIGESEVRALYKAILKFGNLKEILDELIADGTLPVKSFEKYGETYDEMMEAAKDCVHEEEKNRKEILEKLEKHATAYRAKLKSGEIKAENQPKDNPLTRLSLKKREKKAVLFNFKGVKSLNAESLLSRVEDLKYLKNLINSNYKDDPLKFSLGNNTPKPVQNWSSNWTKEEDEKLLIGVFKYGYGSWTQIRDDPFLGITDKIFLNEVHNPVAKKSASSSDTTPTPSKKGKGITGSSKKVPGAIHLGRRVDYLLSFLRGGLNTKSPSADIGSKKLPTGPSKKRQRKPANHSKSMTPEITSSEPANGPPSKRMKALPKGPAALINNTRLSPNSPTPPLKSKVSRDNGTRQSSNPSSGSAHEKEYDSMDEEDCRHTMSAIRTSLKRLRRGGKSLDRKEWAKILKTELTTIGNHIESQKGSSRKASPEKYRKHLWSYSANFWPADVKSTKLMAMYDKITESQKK

Sequence of Sialic acid-binding Ig-like lectin 9 (Homo sapiens) (Q9Y336 whole entry): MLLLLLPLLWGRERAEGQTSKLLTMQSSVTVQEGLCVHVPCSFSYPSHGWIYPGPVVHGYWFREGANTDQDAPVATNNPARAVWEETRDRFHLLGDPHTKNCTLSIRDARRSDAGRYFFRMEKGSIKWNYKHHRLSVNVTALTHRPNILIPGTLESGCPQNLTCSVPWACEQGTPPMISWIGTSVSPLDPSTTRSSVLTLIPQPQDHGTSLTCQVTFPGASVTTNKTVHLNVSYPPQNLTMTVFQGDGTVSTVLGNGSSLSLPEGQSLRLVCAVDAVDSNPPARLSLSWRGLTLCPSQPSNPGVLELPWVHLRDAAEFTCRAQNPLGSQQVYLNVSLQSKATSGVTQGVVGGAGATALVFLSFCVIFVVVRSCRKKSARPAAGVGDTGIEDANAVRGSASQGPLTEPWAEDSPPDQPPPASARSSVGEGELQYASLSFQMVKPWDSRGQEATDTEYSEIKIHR
Sequence of Protein translocase subunit SecA (Escherichia coli (strain K12)) (P10408 whole entry): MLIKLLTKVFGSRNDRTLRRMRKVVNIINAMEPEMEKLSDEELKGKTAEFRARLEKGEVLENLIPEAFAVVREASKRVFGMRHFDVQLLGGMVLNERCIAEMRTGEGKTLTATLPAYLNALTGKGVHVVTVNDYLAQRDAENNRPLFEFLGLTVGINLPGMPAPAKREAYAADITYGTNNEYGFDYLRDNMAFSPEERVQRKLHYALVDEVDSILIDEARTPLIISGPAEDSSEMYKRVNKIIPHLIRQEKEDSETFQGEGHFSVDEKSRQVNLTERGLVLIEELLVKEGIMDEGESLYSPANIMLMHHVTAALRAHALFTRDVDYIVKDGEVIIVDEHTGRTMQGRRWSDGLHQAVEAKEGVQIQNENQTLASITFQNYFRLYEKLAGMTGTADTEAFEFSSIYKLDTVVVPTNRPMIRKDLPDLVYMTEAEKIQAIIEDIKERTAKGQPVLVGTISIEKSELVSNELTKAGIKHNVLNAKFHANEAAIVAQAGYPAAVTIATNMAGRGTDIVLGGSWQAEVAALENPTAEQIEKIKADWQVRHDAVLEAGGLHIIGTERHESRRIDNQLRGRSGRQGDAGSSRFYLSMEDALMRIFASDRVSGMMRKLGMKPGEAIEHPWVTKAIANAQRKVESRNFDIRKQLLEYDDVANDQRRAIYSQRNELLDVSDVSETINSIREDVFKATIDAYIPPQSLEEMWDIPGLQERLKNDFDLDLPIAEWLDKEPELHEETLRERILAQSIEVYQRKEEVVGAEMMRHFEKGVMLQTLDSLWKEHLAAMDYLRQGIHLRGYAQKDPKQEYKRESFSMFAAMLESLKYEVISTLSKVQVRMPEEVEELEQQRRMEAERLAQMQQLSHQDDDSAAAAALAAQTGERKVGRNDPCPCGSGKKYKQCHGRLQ

In the case of `Cc1ccc(CN2CCC3(CC2)C(=O)N(C)c2ccccc23)s1`, the Percent Effect in test [1] is -4.09%; in test [2], 8.11%; in test [3] it was 7.84%; in test [4] it was -1.34%; in test [5], 6.95%; in the test on Trypanosoma cruzi, -0.781%. Further, the Percent Effect in [6] is 2.08%; in test [7], 16.8%; in the test listed under Homo sapiens it was 20.4%; in [8], -2.26%; in [9] it was 7.92%; in test [10], 11%. The Percent Effect in test [11] worked out at 5.6%.
As to `NC(=O)N1CC2(CCNCC2)c2cc(Cl)ccc21`, the Percent Effect is 0.158% in test [1]; 1.3% in [2]; 0.933% in [3]; -0.465% in [5]; -3.38% in the test with Trypanosoma cruzi; 4.11% in test [6]. Moreover, the Percent Effect in test [7] is 8.84%; in the test listed under Homo sapiens, 10.9%; in test [8] it was 4.45%; in test [9], 0%; in test [10], -2.5%; in test [11], 2.33%.
For the compound `O=C1N(Cc2cccnc2)CCC12CCCNC2` (stereo unspecified), the Percent Effect is -3.76% in test [1]; 16.9% in test [2]; 2.62% in test [3]; -3.98% in test [5]; -3.19% in the test on Trypanosoma cruzi; 0.913% in [6]. The Percent Effect is 20% in test [7]; 34% in the test listed under Homo sapiens; 7.06% in test [8]; 1.93% in test [9]; 2.5% in test [10]; -10.7% in test [11].
In the case of `Cc1nc(CN2CCO[C@H]3[C@@H](OCc4ccccn4)CC[C@@H]32)cs1`, the Percent Effect in test [1] is -6.18%; in [2] it was 9.09%; in [3], 3.07%; in [5], -6.32%; in the test with Trypanosoma cruzi, -3.6%; in test [6], -2.43%. Further, the Percent Effect in test [7] is 10.2%; in the test listed under Homo sapiens it was 4.6%; in test [8] it was -1.17%; in test [9], 4.74%; in test [10], 7.69%; in [11], -4.92%.
In the case of `CCc1ccc(CN2CCN(C)c3ncccc3C2)o1`, the Percent Effect in test [1] is -8.73%; in test [2] it was 1.3%; in test [3], -0.259%; in test [5], 15.1%; in the test on Trypanosoma cruzi, -1.27%; in [6], -3.24%. In addition, the Percent Effect is 7.68% in [7]; 6.96% in the test listed under Homo sapiens; 1.33% in [8]; 3.68% in [9]; -5.13% in test [10]; -4.2% in [11].
